Most compounds without a hit are left out; they make up all but 5.7% or so of the library.
ssDAF-12 act = activators of S. stercoralis DAF-12 nuclear receptor; HEK293 ssDAF-12/GRIP1 lit1-tk-luc reporter, luminescence; % of 3 µM dafachronic acid response; activation, % at 6.8 µM; 370,000 compounds, 1% hits;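 active = activation above the mean over all tested compounds plus 3 SD, cut at about 0.9% in these data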;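 also: 0% = DMSO-only wells and 100% = 3 µM delta7-dafachronic acid wells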
hcDAF12 agonist = activators of H. contortus DAF-12 nuclear receptor; HEK293 hcDAF-12 lit1-tk-luc reporter, luminescence; 0% DMSO, 100% Δ7-dafachronic acid; activation, % at 6.8 µM; AID 652067; 370,000 compounds, 1.4% hits;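 active = activation above the mean of all tested compounds plus 3 SD, cut at about 5.5% in these data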;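 also: 100% = response to 3 µM Δ7-dafachronic acid high control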
DAX1 inh-1 = inhibitors of human orphan nuclear receptor DAX1 (NR0B1). P51843. HEK293 Gal4-DAX1 luciferase reporter, luminescence. inhibition, % at 6.75 µM. 340,000 compounds, 0.99% hits. AID 504766;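 active = inhibition above the mean over all tested compounds plus 3 SD, cut at about 4.2% in these data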;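 also: 0% = DAX1-transfected cells with DMSO and 100% = empty-vector control cells with DMSO; inhibition shows as a rise in luminescence from relieved DAX1 repression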
AHR act = activates the human aryl hydrocarbon receptor | P35869 | AHR-responsive luciferase reporter cells, luminescence | activation, % at 5 µM | 320,000 compounds, 2.5% hits | AID 2796; in the data active = activation above about 47%;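 also: 0% = vehicle wells and 100% = reference agonist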
hgDAF-12 ag = hgDAF-12 agonism, primary luciferase screen | activation, % at 6.8 µM | 370,000 compounds, 1.8% hits | HEK293 GAL4-hgDAF12 UAS-luciferase reporter, agonist luminescence; normalized to butyrate control;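 active = activation above a cutoff set at the mean of all screened compounds plus 3 SD, cut at about 10% in these data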;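 also: 0% = DMSO wells and 100% = sodium butyrate wells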
DAX1 inh-2 = DAX1 (NR0B1) inhibition, primary screen | AID 652010 | 370,000 compounds, 1.1% hits | inhibition, % at 6.8 µM | HEK293T StAR-luciferase reporter, SF-1/DAX-1 repression relief;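 active = inhibition above the mean over all tested compounds plus 3 SD, cut at about 3.6% in these data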;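 also: 0% = DAX-1 cells with DMSO and 100% = cells lacking DAX-1 with DMSO; higher inhibition means more luminescence from relief of DAX-1 repression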
LXR ag = LXR-beta agonism as hcDAF-12 counter-screen | AID 743027 | 3,400 tested, under 10 active | HEK293 Gal4-LXR tk-luc reporter, luminescence, 24 h; normalized: DMSO 0%, positive control 100% | shares compounds with hcDAF12 agonist | activation, % at 6.8 µM;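 active = mean percent activation of the reporter above a cutoff set as the average over tested compounds plus their standard deviation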
hcDAF12 ag = hcDAF-12 agonism, confirmation assay; shares compounds with hcDAF12 agonist; HEK293 hcDAF-12 lit1-tk-luc reporter, luminescence; % of Δ7-dafachronic acid response; activation, % at 6.8 µM; 3,400 compounds, 61% hits; AID 743032;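 active = mean activation across triplicate tests above the threshold derived from the earlier primary screen, cut at about 5.5% in these data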;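 also: 0% = DMSO only wells and 100% = 3 µM Δ7-dafachronic acid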
Numbers without * were called inactive; / = no result shown.

SMILES | ssDAF-12 act | hcDAF12 agonist | DAX1 inh-1 | AHR act | hgDAF-12 ag | DAX1 inh-2 | LXR ag | hcDAF12 ag
CCOC1=C2CN(S(=O)(=O)c3ccc(C)cc3)[C@H](c3ccccc3)C[C@@H]2N(S(=O)(=O)c2ccc(C)cc2)[C@H](c2cccs2)C1 | -0.6 | -0.2 | / | / | 0.1 | -0.4 | / | /
COc1cccc(/C=N/Nc2nc3ccccc3n3cnnc23)c1O | -2.0 | -2.9 | -2.3 | -4.9 | 6.7 | -0.2 | / | /
COc1ccc(C2Nc3ccccc3C(=O)N2Cc2ccco2)cc1CN1C(=O)c2ccccc2C1=O (stereo not given) | -1.9 | -1.0 | -1.1 | 1.4 | -2.6 | -0.1 | / | /
Cc1nn(C)c(C(=O)NC(=S)Nc2ccccc2O)c1Cl | 1.4* | 6.7* | 0.8 | 54.2* | 1.0 | 0.5 | -0.1 | 6.4*
COc1ccc(C(=O)CN2Cc3ccccc3C2=N)cc1 | 2.1* | 17.6* | 2.8 | 25.4 | 12.6* | 3.4 | 1.1 | 9.5*
N#C/C(=C(/O)CN1CCCC1)c1nc(-c2ccccc2)cs1 | 0.8 | 8.8* | 5.3* | 17.7 | 11.6* | 2.6 | 0.5 | 4.9
CCC1Sc2ccc(S(=O)(=O)CCC(=O)Nc3ccc(OC(F)(F)F)cc3)cc2NC1=O (stereo not given) | -1.0 | -2.8 | -0.3 | 3.7 | -2.6 | -0.7 | / | /
Cc1cc(OC(C)C(=O)N2CCN(c3ccc(F)cc3)CC2)c2c(C)cc(=O)oc2c1 (stereo not given) | -0.3 | -2.0 | 0.5 | 0.8 | 0.6 | -0.1 | / | /
COC(=O)c1[nH]c2ccccc2c1CN1CCOCC1 | -0.5 | 7.5* | -1.4 | 10.4 | 2.4 | 0.3 | -0.2 | 2.2
COc1ccc(/C=C/CN2CCCC(C(=O)c3ccc(OC)c(F)c3)C2)cc1 (stereo not given) | -1.4 | 0.3 | 0.9 | 2.4 | -2.5 | -0.5 | / | /
Cc1cc(N=Nc2ccc(C)c(N=Nc3cc(C)c(N)cc3N)c2)c(N)cc1N | 0.2 | 7.3* | 1.8 | 18.4 | 12.7* | 1.6 | 1.7 | 12.5*
Oc1c(N=Nc2ccc(F)cc2)ccc2ccccc12 | 0.2 | 7.4* | 2.7 | 73.3* | 9.7 | 1.0 | 1.7 | 12.3*
COc1ccc(CN2C(=O)c3ccnn3CC2(C)c2nnnn2-c2c(C)cccc2C)cc1 (stereo not given) | -1.1 | -0.1 | / | / | 2.0 | 0.2 | / | /
CN(C)c1ccc(NC(=O)CCN2C(=O)c3cccc([N+](=O)[O-])c3C2=O)cc1 | -0.4 | 7.0* | 1.3 | 25.7 | 0.2 | 0.3 | -0.1 | 1.3
O=C(Nc1nc2c(F)cc(F)cc2s1)c1ccccn1 | 0.7 | 7.0* | -1.7 | 25.9 | 12.6* | 2.5 | 0.7 | 3.6
Nc1ccc2oc(-c3ccccc3Cl)nc2c1 | -1.0 | 0.7 | -1.6 | -11.6 | 7.0 | 3.0 | / | /
Cc1ccc(NC(=O)C2COc3ccccc3O2)nc1 (stereo not given) | 0.9 | 9.5* | 1.8 | 18.1 | 12.3* | 2.7 | 1.0 | 9.4*
Cc1sc(NC(=O)c2cccs2)c(C(N)=O)c1C | -0.1 | 8.5* | 0.8 | 33.6 | 9.2 | 1.2 | 0.2 | 6.2*
COc1ccc(-c2cc(C(=O)N/N=C(\C)c3cccnc3)c3ccccc3n2)c(OC)c1 | -1.0 | -0.1 | -0.2 | 39.5 | -1.3 | 2.0 | / | /
COC(=O)C1=C(C)N(Cc2cccc(C(F)(F)F)c2)C(=NCc2cc(OC)c(OC)c(OC)c2)NC1c1ccccc1 (stereo not given) | -0.4 | -0.5 | / | / | -0.6 | 0.3 | / | /
CCOC(=O)C1CCCN(C(=O)/C=C/c2ccccc2)CC1 (stereo not given) | -1.0 | 1.2 | / | / | 3.5 | -0.9 | / | /
Cc1cc(C(=O)NNC(=S)NC(C)c2ccccc2)c2ccccc2n1 (stereo not given) | -1.4 | 0.5 | 2.4 | 1.0 | -1.6 | -0.4 | / | /
CC(NC(=O)c1ccc(OC2CCN(Cc3ccccn3)CC2)cc1)c1nccs1 (stereo not given) | -1.3 | -2.4 | 0.9 | 0.6 | -1.6 | -1.0 | / | /
Clc1ccc(-c2nc3c4ccccc4ccn3c2CC2CCCCC2)cc1 | 1.6* | 6.7* | / | / | 6.2 | 1.4 | -0.1 | 6.7*
COc1cccc2sc(NN)nc12 | -1.5 | 0.8 | -0.2 | 33.1 | -0.7 | 2.2 | / | /

Screening data (PubChem BioAssay)
